Compounds with a hit are over-represented: about 18% of the library has one in this group of screens.
IL-1B inflam inh: qHTS for Inhibitors of Inflammasome Signaling: IL-1-beta AlphaLISA Primary Screen; THP-1 LPS/ATP IL-1B secretion, AlphaLISA, 16 h; stronger effect = lower value; 4.7% of 360,000 active; activity change, % at 57.5 µM; in the data active = activity change below about -50%; inconclusive = mostly about -30% to -49%
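THP-1 cells pretreated 1 hr with compounds (up to 57.5 uM final), then stimulated with LPS (250 ng/mL final) plus ATP (1.25 mM final); secreted IL-1B measured by AlphaLISA after 16 hr, decreased signal indicating inhibition.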
CtBP-E1A blk: qHTS Assay for Inhibitors of the CtBP/E1A Interaction | AlphaScreen GST-E1A/His-CtBP binding, 1536-well; stronger effect = lower value | activity change, % (concentration not given with the values) | 0.49% of 340,000 active | AID 651724, 2012; in the data active = activity change below about -65%; inconclusive = mostly about -30% to -63%
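Steps: dispense buffer (Tris pH 8.0, NaCl 300 mM, TCEP 1 mM, BSA, Tween 20); add 5X protein mix (GST-E1A, His-CtBP, 125 nM each); pin 23 nL compound; 2 h at 37 °C, dark; add 5X beads (50 ug/mL); 1 h; read.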
DT40 TDP1 no CPT: qHTS for Inhibitors of human tyrosyl-DNA phosphodiesterase 1 (TDP1): qHTS in cells in absence of CPT; 15% of 420,000 active; AID 686978, 2013; DT40 Tdp1-/- hTDP1 cells, no CPT, ATP luminescence, 48 h; Potency, µM (top dose mostly 46.2 µM), usual class: inhibitors; also: nearly all actives have a fitted effect of over 55% in size
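A cellular qHTS used chicken DT40 cells lacking endogenous Tdp1 but carrying stably transfected human TDP1. Compounds were applied without camptothecin, and cell growth kinetics were judged by ATP-dependent luminescence after ≥48 hr.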
DT40 TDP1 CPT: qHTS for Inhibitors of human tyrosyl-DNA phosphodiesterase 1 (TDP1): qHTS in cells in presence of CPT | chicken DT40 Tdp1-/-;hTDP1 cells + 20 nM CPT, ATP luminescence, 48 h | Potency, µM (top dose mostly 46.2 µM), hits mostly inhibitors | 12% of 420,000 active; also: nearly all actives have a fitted effect of over 55% in size
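Chicken DT40 Tdp1-/- cells complemented with human TDP1, 400 cells/well, exposed to compounds plus 20 nM camptothecin for at least 48 h at 37 C; viability read as ATP content by CellTiter-Glo luminescence.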
Six1-Eya2 blk: qHTS Assay for Inhibitors of the Six1/Eya2 Interaction. Homeobox protein SIX1 (Homo sapiens) + Protein phosphatase EYA2 (Homo sapiens), …. AlphaScreen GST-Six1/His-Eya2 binding, biochemical; stronger effect = lower value. activity change, % (concentration not given with the values). 0.56% of 360,000 active. AID 651725, 2012; in the data active = activity change below about -65%; inconclusive = mostly about -30% to -63%
Target sequence (O00167 whole entry, looked up): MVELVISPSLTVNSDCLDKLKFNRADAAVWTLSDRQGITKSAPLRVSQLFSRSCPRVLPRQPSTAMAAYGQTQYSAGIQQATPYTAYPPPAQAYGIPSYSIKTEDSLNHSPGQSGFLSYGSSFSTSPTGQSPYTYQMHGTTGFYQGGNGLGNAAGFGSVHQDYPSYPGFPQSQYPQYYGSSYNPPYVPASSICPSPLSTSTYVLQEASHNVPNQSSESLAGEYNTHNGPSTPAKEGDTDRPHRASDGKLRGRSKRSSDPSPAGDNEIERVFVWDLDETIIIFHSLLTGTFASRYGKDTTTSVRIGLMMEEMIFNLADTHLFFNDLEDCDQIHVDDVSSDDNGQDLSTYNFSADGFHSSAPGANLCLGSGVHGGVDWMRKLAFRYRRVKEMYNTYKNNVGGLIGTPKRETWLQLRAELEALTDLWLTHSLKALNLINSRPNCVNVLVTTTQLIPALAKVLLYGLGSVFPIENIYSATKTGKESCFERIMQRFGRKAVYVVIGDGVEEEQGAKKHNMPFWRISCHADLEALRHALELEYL
Target sequence (Q15475 whole entry, looked up): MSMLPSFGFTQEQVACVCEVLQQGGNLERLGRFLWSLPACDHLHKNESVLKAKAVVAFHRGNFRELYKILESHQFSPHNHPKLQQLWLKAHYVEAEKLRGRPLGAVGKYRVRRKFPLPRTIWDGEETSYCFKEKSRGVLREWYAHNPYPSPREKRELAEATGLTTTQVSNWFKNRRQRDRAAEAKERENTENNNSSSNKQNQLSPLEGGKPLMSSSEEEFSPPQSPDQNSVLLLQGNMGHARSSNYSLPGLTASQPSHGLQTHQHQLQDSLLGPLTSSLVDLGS
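AlphaScreen with GST-Six1 and His-Eya2 (5X mix: 250 nM and 500 nM), glutathione donor and nickel acceptor beads; buffer 50 mM Tris pH 8.0, 300 mM NaCl, 1 mM TCEP; 1 h at 37 C in the dark.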
TDP1 block: qHTS Assay for Inhibitors of Tyrosyl-DNA Phosphodiesterase (TDP1). Tyrosyl-DNA phosphodiesterase 1 (Homo sapiens), Q9NUW8. recombinant TDP1, AlphaScreen DNA substrate cleavage. Potency, µM (top dose mostly 130 µM), hits mostly inhibitors. 0.28% of 350,000 active. AID 485290, 2010; also: nearly all actives have a fitted effect of over 40% in size
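Recombinant human Tdp1 (E. coli-expressed, 1 nM final) preincubated with compounds 15 min at room temperature, then 5'-biotin/3'-phosphotyrosine-FITC DNA substrate (15 nM final) added for 5 min. AlphaScreen beads (10 ug/ml final) added 10 min; cleavage lowers signal.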
Each line names hits and unclear results; the compound was inactive in the other large screens. Unless noted, calls follow the shape of the dose curve; as a rule, active = well fitted curve in the direction sought with a large enough effect; inconclusive = small, poorly fitted or top-dose-only effect, or another doubt; inactive = no such curve, though single readings can be large; an effect the other way counts as inactive or inconclusive.

COc1ccc(Br)cc1CNc1ccc(O)cc1	IL-1B inflam inh -94.6, CtBP-E1A blk inconclusive, DT40 TDP1 no CPT inconclusive, DT40 TDP1 CPT inconclusive, Six1-Eya2 blk inconclusive
COc1ccc(CNC(=S)N/N=C(\C)c2ccc(OC)cc2)cc1	DT40 TDP1 no CPT 5.2µM, DT40 TDP1 CPT 12µM
NS(=O)(=O)c1ccc(NCc2cc(Cl)ccc2OCc2ccc(F)cc2)cc1	IL-1B inflam inh -57, DT40 TDP1 no CPT inconclusive, DT40 TDP1 CPT inconclusive, Six1-Eya2 blk inconclusive
CCCCCc1cc(=O)oc2c(C(CCN(CC)CC)c3ccc(OC)cc3)c(OC)cc(OC)c12 (centres undefined)	IL-1B inflam inh inconclusive, DT40 TDP1 no CPT inconclusive, DT40 TDP1 CPT 15µM (no result: TDP1 block)
COc1ccc(CN2C(=O)c3ccccc3C2C(=O)NC2CCC(C)CC2)c(OC)c1 (centres undefined)	none
O=C1CSC(c2cccc([N+](=O)[O-])c2)N1CCN1CCCCC1 (centres undefined)	none (no result: CtBP-E1A blk)
COc1ccc(CNC(=S)NCc2ccc(OC(C)C)cc2)cc1	DT40 TDP1 no CPT inconclusive
COc1ccc(OC)c(NC(=O)c2cc3ccccc3o2)c1	none
COc1ccccc1-c1nnc2n1N=C(c1ccc(O)c(O)c1)CS2	DT40 TDP1 no CPT 6.5µM, DT40 TDP1 CPT 6.5µM
C[C@@]12C(=O)OC(=O)[C@@]1(C)[C@@H]1CC[C@@H]2O1	DT40 TDP1 no CPT 30µM, DT40 TDP1 CPT 30µM (no result: IL-1B inflam inh, CtBP-E1A blk, Six1-Eya2 blk)
Cc1ccc(OCCN2CCN(C(=O)CCC(=O)Nc3nnc(CC(C)C)s3)CC2)cc1	DT40 TDP1 no CPT 10µM, DT40 TDP1 CPT inconclusive (no result: IL-1B inflam inh)
COc1ccccc1[C@@H]1C(c2ccc(F)cc2)=NN(c2ccccc2)[C@H]1C(=O)N1CCOC1=O	DT40 TDP1 no CPT inconclusive
Cn1c(/C(C#N)=C/c2ccc(O)cc2)nc2ccccc21	DT40 TDP1 CPT inconclusive
COc1cccc(C(=O)OCc2ccccc2C#N)c1O	none
COc1ccccc1Oc1ccc(-c2cnc3ccccc3n2)cc1[N+](=O)[O-]	DT40 TDP1 no CPT 7.3µM, DT40 TDP1 CPT 23µM
S=C(NCc1ccccn1)NN=Cc1ccccn1	DT40 TDP1 no CPT 0.146µM, DT40 TDP1 CPT 0.146µM, Six1-Eya2 blk -91.1 (no result: TDP1 block)
OCCNCc1cc(Br)ccc1OCc1ccccc1	IL-1B inflam inh -58, DT40 TDP1 no CPT 16µM, DT40 TDP1 CPT 23µM
O=C(Cn1cnc(S(=O)(=O)N2CCCCC2)c1)NCc1ccco1	none (no result: CtBP-E1A blk)
CCC(C)NC(=O)C(=O)NCc1ccccn1 (centres undefined)	none
O=C(c1ccc(S(=O)(=O)N2CCOCC2)cc1)N1CCN(S(=O)(=O)c2ccc(Cl)s2)CC1	DT40 TDP1 no CPT 16.4µM, DT40 TDP1 CPT inconclusive (no result: CtBP-E1A blk)
COc1ccc(C2=C(Nc3ccc(C)cc3C)c3ccccc3C2=O)cc1	DT40 TDP1 no CPT inconclusive, DT40 TDP1 CPT 13µM (no result: IL-1B inflam inh, CtBP-E1A blk, Six1-Eya2 blk)
CC(C)C[C@@H](CN1CCC[C@H]1CN1C(=O)C(=O)NC[C@@H]1Cc1ccccc1)N1C[C@H](Cc2ccc(O)cc2)N(CC2CCCCCC2)C(=O)C1=O	IL-1B inflam inh -76, DT40 TDP1 no CPT 23µM, DT40 TDP1 CPT 23µM (no result: TDP1 block)
Cc1ccc(CSc2ccc3nnc(-c4cccnc4)n3n2)cc1	DT40 TDP1 no CPT 4.1µM, DT40 TDP1 CPT 21µM
CCC/C(=C1/c2ccccc2C(=O)N1c1ccccc1)c1ccc2c(c1)OCCO2	DT40 TDP1 CPT inconclusive
Nc1ccc(S(=O)(=O)N2CCCC2)cc1Cl	none (no result: TDP1 block)
Cc1cc(Br)cn2cc(C(=O)O)nc12	none
O=[N+]([O-])c1ccc2nc(NCCCO)nc(-c3ccccc3)c2c1	DT40 TDP1 no CPT 23µM, DT40 TDP1 CPT 9.2µM
CC1CCc2nc(NC(=O)Cc3ccc(Cl)cc3)sc2C1 (centres undefined)	DT40 TDP1 no CPT 18µM, DT40 TDP1 CPT inconclusive (no result: IL-1B inflam inh, CtBP-E1A blk, Six1-Eya2 blk)
C=CCn1c(=O)c2ccccc2n2c(Sc3nnnn3-c3ccccc3)nnc12	DT40 TDP1 no CPT inconclusive, DT40 TDP1 CPT inconclusive
